Experimental data as given in PubChem BioAssay AID1159580 (chemical genetic matrix, 2015).
Among all 5,500 compounds or so, about 2,000 (36%) were called active. About 18% were inconclusive and are not listed. No stated cut-off is given here; in the data, active means normalized growth mostly below about 0.91 (no sharp cut-off); inconclusive means no clear call, values can overlap the other calls; inactive means mostly above about 0.92. The list shows a part of the results.

Assay: chemical genetic growth profiling, strain panel (AID 1159580);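 further: tested at 20 µM; growth read once vehicle control cultures reached saturation at 30 °C; 1 = growth at the plate median or of vehicle wells; lower values mean less growth of the strain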
Settings: growth OD

Measured: normalized growth

COc1cc2c(cc1OC)C(=O)C(CC1CCN(Cc3ccccc3)CC1)C2 (stereo not given)
active: S. cerevisiae deletion strains, locus YJR075W, strain HOC1, hits give low values 0.778 | S. cerevisiae deletion strains, locus YLR058C, strain SHM2, hits give low values 0.874 | S. cerevisiae deletion strains, locus YLR262C, strain YPT6 (second series), hits give low values 0.589 | S. cerevisiae deletion strains, locus YLR268W, strain sec22, hits give low values 0.837 | S. cerevisiae deletion strains, locus YLR418C, strain cdc73, hits give low values 0.737 | S. cerevisiae deletion strains, locus YML032C, strain rad52, hits give low values 0.675 | S. cerevisiae deletion strains, locus YMR223W, strain ubp8, hits give low values 0.86 | S. cerevisiae deletion strains, locus YNL067W, strain RPL9B, hits give low values 0.787 | S. cerevisiae deletion strains, locus YNL233W, strain BNI4, hits give low values 0.75 | S. cerevisiae deletion strains, locus YNL250W, strain rad50, hits give low values 0.802 | S. cerevisiae deletion strains, locus YNL307C, strain MCK1, hits give low values 0.665 | S. cerevisiae deletion strains, locus YNR052C, strain pop2, hits give low values 0.805 | S. cerevisiae deletion strains, locus YOL006C, strain TOP1, hits give low values 0.335 | S. cerevisiae deletion strains, locus YOR069W, strain VPS5, hits give low values 1.12 [resistant] | S. cerevisiae deletion strains, locus YOR184W, strain ser1, hits give low values 0.776 | S. cerevisiae deletion strains, locus YOR270C, strain vph1, hits give low values 0.608 | S. cerevisiae deletion strains, locus YPL055C, strain LGE1, hits give low values 0.738 | S. cerevisiae deletion strains, locus YPR163C, strain tif3, hits give low values 0.692 | S. cerevisiae deletion strains, strain wtn01, hits give low values 0.777 | S. cerevisiae strains, strain wild type, hits give low values 0.874
inactive: S. cerevisiae deletion strains, locus YJR066W, strain TOR1, hits give low values 0.94 | S. cerevisiae deletion strains, locus YKL009W, strain mrt4, hits give low values 0.986 | S. cerevisiae deletion strains, locus YKL068W, hits give low values 1 | S. cerevisiae deletion strains, locus YKL085W, strain MDH1 (second series), hits give low values 1.01 | S. cerevisiae deletion strains, locus YKL085W, strain MDH1, hits give low values 1.01 | S. cerevisiae deletion strains, locus YKL160W, strain elf1, hits give low values 0.933 | S. cerevisiae deletion strains, locus YKR001C, strain vps1, hits give low values 0.913 | S. cerevisiae deletion strains, locus YKR026C, strain gcn3, hits give low values 1.06 | S. cerevisiae deletion strains, locus YKR091W, strain srl3, hits give low values 0.981 | S. cerevisiae deletion strains, locus YLL001W, strain dnm1, hits give low values 0.993 | S. cerevisiae deletion strains, locus YLL026W, hits give low values 1 | S. cerevisiae deletion strains, locus YLL041C, strain sdh2, hits give low values 0.978 | S. cerevisiae deletion strains, locus YLR027C, strain aat2, hits give low values 0.963 | S. cerevisiae deletion strains, locus YLR039C, strain RIC1, hits give low values 0.772 | S. cerevisiae deletion strains, locus YLR102C, strain apc9, hits give low values 1 | S. cerevisiae deletion strains, locus YLR113W, strain HOG1, hits give low values 1.05 | S. cerevisiae deletion strains, locus YLR221C, strain rsa3, hits give low values 0.975 | S. cerevisiae deletion strains, locus YLR258W, strain gsy2, hits give low values 0.982 | S. cerevisiae deletion strains, locus YLR262C, strain YPT6, hits give low values 0.807 | S. cerevisiae deletion strains, locus YLR320W, strain mms22, hits give low values 0.928 | S. cerevisiae deletion strains, locus YLR330W, strain CHS5, hits give low values 0.953 | S. cerevisiae deletion strains, locus YLR342W, strain FKS1 (second series), hits give low values 0.909 | S. cerevisiae deletion strains, locus YLR342W, strain FKS1, hits give low values 0.989 | S. cerevisiae deletion strains, locus YLR357W, strain rsc2, hits give low values 1.13 | S. cerevisiae deletion strains, locus YLR370C, strain arc18, hits give low values 0.955 | S. cerevisiae deletion strains, locus YLR371W, strain rom2, hits give low values 0.986 | S. cerevisiae deletion strains, locus YLR384C, strain iki3, hits give low values 0.952 | S. cerevisiae deletion strains, locus YML016C, strain PPZ1, hits give low values 0.949 | S. cerevisiae deletion strains, locus YML120C, strain ndi1, hits give low values 0.973 | S. cerevisiae deletion strains, locus YML124C, strain tub3, hits give low values 1.02 | S. cerevisiae deletion strains, locus YMR058W, strain fet3, hits give low values 0.994 | S. cerevisiae deletion strains, locus YMR078C, strain ctf18, hits give low values 0.988 | S. cerevisiae deletion strains, locus YMR125W, strain sto1, hits give low values 0.94 | S. cerevisiae deletion strains, locus YMR129W, hits give low values 0.992 | S. cerevisiae deletion strains, locus YMR205C, strain PFK2, hits give low values 0.979 | S. cerevisiae deletion strains, locus YMR231W, strain pep5, hits give low values 0.996 | S. cerevisiae deletion strains, locus YMR263W, strain SAP30, hits give low values 0.936 | S. cerevisiae deletion strains, locus YMR307W, strain GAS1, hits give low values 0.971 | S. cerevisiae deletion strains, locus YNL071W, strain lat1, hits give low values 0.956 | S. cerevisiae deletion strains, locus YNL128W, strain TEP1, hits give low values 0.919 | S. cerevisiae deletion strains, locus YNL153C, strain GIM3, hits give low values 0.876 | S. cerevisiae deletion strains, locus YNL183C, strain NPR1, hits give low values 0.955 | S. cerevisiae deletion strains, locus YNL209W, strain ssb2, hits give low values 0.988 | S. cerevisiae deletion strains, locus YNL248C, strain rpa49, hits give low values 0.967 | S. cerevisiae deletion strains, locus YNL271C, strain bni1, hits give low values 0.977 | S. cerevisiae deletion strains, locus YNL298W, strain CLA4, hits give low values 0.918 | S. cerevisiae deletion strains, locus YNL322C, strain KRE1 (second series), hits give low values 0.981 | S. cerevisiae deletion strains, locus YNR049C, strain mso1, hits give low values 1.01 | S. cerevisiae deletion strains, locus YOL012C, strain htz1 1.03 | S. cerevisiae deletion strains, locus YOL147C, strain pex11, hits give low values 0.976 | S. cerevisiae deletion strains, locus YOR001W, strain rrp6, hits give low values 0.931 | S. cerevisiae deletion strains, locus YOR061W, strain CKA2, hits give low values 0.989 | S. cerevisiae deletion strains, locus YOR070C, strain gyp1, hits give low values 1.02 | S. cerevisiae deletion strains, locus YOR080W, strain dia2, hits give low values 0.953 | S. cerevisiae deletion strains, locus YOR083W, strain WHI5, hits give low values 0.973 | S. cerevisiae deletion strains, locus YOR106W, strain vam3, hits give low values 0.902 | S. cerevisiae deletion strains, locus YOR136W, strain idh2, hits give low values 0.984 | S. cerevisiae deletion strains, locus YOR144C, strain elg1, hits give low values 0.992 | S. cerevisiae deletion strains, locus YOR231W, strain MKK1, hits give low values 0.977 | S. cerevisiae deletion strains, locus YOR265W, strain rbl2, hits give low values 0.974 | S. cerevisiae deletion strains, locus YOR290C, strain snf2, hits give low values 1.04 | S. cerevisiae deletion strains, locus YOR316C, strain cot1, hits give low values 1.01 | S. cerevisiae deletion strains, locus YPL051W, strain arl3, hits give low values 0.938 | S. cerevisiae deletion strains, locus YPL078C, strain atp4, hits give low values 0.947 | S. cerevisiae deletion strains, locus YPL106C, strain sse1, hits give low values 1.12 | S. cerevisiae deletion strains, locus YPL240C, strain hsp82, hits give low values 0.996 | S. cerevisiae deletion strains, locus YPL256C, strain CLN2, hits give low values 0.952 | S. cerevisiae deletion strains, locus YPR119W, strain clb2, hits give low values 1 | S. cerevisiae deletion strains, locus YPR141C, strain kar3, hits give low values 0.975 | S. cerevisiae deletion strains, locus YPR167C, strain met16, hits give low values 0.984
